Measurements: PubChem BioAssay (NCI)
Compounds without any hit were thinned out: in the full panel of roughly 83,000, 20% have a hit.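 96-well plates, one dose, 48 hours. Percent growth reported; active if below 10.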 A number with no mark means an inactive call. Active and inactive are the calls of the source.

Experiments:
Test in all cases: NCI-60 one-dose screen, 48 h (100 = growth as untreated, 0 = no growth, -100 = all killed)
Conditions in all cases: 10 µM unless noted
NCI-H23 lung = test system: NCI-H23 lung
NCI-H226 lung = test system: NCI-H226 lung
NCI-H322M lung = test system: NCI-H322M lung
HOP-62 NSCLC = test system: HOP-62 NSCLC
NCI-H460 lung = test system: NCI-H460 lung
HOP-92 NSCLC = test system: HOP-92 NSCLC
NCI-H522 lung = test system: NCI-H522 lung
A549/ATCC NSCLC = test system: A549/ATCC NSCLC
786-0 renal = test system: 786-0 renal
COLO 205 colon = test system: COLO 205 colon

Row | Structure (SMILES) | growth (NCI-H23 lung) | growth (NCI-H226 lung) | growth (NCI-H322M lung) | growth (HOP-62 NSCLC) | growth (NCI-H460 lung) | growth (HOP-92 NSCLC) | growth (NCI-H522 lung) | growth (A549/ATCC NSCLC) | growth (786-0 renal) | growth (COLO 205 colon)
1 | COCCOc1ccc(-c2nc3ccc(-c4nc5ccc(N6CCN(C)CC6)cc5[nH]4)cc3[nH]2)cc1 | -4.24% (active) | -8.04% (active) | 17% | 14.2% | 35.9% | 26.4% | -41.9% (active) | 67.9% | 26.8% | -10.9% (active)
2 | O=[N+]([O-])c1c(F)cccc1Nc1cccc(F)c1 | 104% | 94.7% | 108% | 102% | 107% | 94.6% | 92% | 106% | 93.9% | 121%
3 | NCCN1CCN(c2nccc(-c3ccc4ccccc4c3)n2)CC1 | 87.2% | 81.9% | 54.4% | 74.9% | 17.6% | 27.7% | 81.3% | 52.3% | 47.6% | -78.1% (active)
4 | O=C1OC2C(I)C3CC2C1C3c1ccccc1 (stereo not given) | 94.8% | 105% | 139% | 88.9% | 117% | 93.7% | 110% | 110% | 95.2% | 125%
5 | CCC(=O)OCc1cccc(OC)c1 | 107% | 97.9% | 108% | 87.9% | 95.8% | 76.4% | 94.5% | 113% | 102% | 111%
6 | COc1cc(OC)c(/C=C/S(=O)(=O)Cc2cnc(OC)c(N)c2)c(OC)c1 | 30.8% | 64.3% | 33.2% | 23.8% | 9.05% (active) | 85.9% | -2.15% (active) | 9.4% (active) | 16.2% | -49.2% (active)
7 | C(=N\Nc1nnn(Cc2ccccc2)n1)/c1ccccc1 | 53.1% | 85% | 86% | 67.3% | 17.4% | 87.2% | 29.2% | 33.6% | 63.6% | 36.9%
8 | COc1ccc(-c2cc(NC(=O)Nc3ccc(O)cc3)no2)cc1 | 89.5% | 84.2% | 66.8% | 88.5% | 86.2% | 94% | 44.8% | 67.6% | 77.3% | 105%
9 | O=C(CO[N+](=O)[O-])Nc1ccc(C(=O)/C=C/c2ccc3c(c2)OCO3)cc1 | 58.1% | 107% | 108% | 112% | 108% | 77.3% | 97.6% | 88.9% | 109% | 113%
10 | CCN(C(=O)CN1CCN(c2cc3c(cc2F)c(=O)c(C(=O)O)cn3CC)CC1)c1nc(-c2ccccc2)cs1 | 9.94% (active) | 18.2% | 17.7% | 15.5% | 5.71% (active) | -31.8% (active) | -15.4% (active) | 4.66% (active) | 14.3% | -51.9% (active)
11 | COc1cnc2c(c1)C(=O)c1c-2n(CCCN2CCCC2)c(=O)c2cc([N+](=O)[O-])ccc12 | -7.75% (active) | -79.4% (active) | -11.9% (active) | -16.8% (active) | -60.1% (active) | 16.4% | -31% (active) | -44.8% (active) | -90.9% (active) | 2.24% (active)
12 | Cc1ccn2c(-c3csc(Nc4cccc(O)c4)n3)c(C)nc2c1 | 25.5% | 35.7% | 58.4% | 2.98% (active) | 13.7% | 52.2% | -17.4% (active) | 38.9% | 40.1% | -87.1% (active)
13 | O=C(COc1cccc(/C=C2/Oc3ccccc3C2=O)c1)Nc1nccs1 | 61.6% | 99.3% | 95.7% | 93.3% | 103% | -51.4% (active) | -9.74% (active) | 88.2% | 90.7% | 235%
14 | COc1nc2c(cc1S(=O)(=O)c1ccccc1)CCc1c-2cnn1Cc1ccccc1 | 54.1% | 65.9% | 60.1% | 56.2% | 54% | 3.62% (active) | 43.2% | 57.9% | 52.3% | 60.9%
15 | CCCCNP1(NCCCC)=NP(NCCCC)(NCCCC)=NP(NCCCC)(NCCCC)=NP(NCCCC)(NCCCC)=N1 | -49.6% (active) | 22.4% | 9.1% (active) | 10.2% | -8.78% (active) | -24.3% (active) | 7.68% (active) | 0.875% (active) | -6.24% (active) | -26.2% (active)
16 | COc1cc(-c2c3sc(=O)[nH]c3nc3c2c(=O)[nH]n3C(C)C)cc2c1OCO2 | 108% | 96.3% | 99.9% | 107% | 101% | 114% | 96.8% | 94.8% | 106% | 119%
17 | COc1ccc(/C=C/C(=O)c2ccc(NC(=O)c3cc4cc5ccccc5nc4s3)cc2)cc1OC | 87% | 86% | 84.2% | 92.3% | 99.9% | 108% | 95.9% | 105% | 106% | 99.5%
18 | COc1cnc2c(c1)C(=O)c1c-2n(CCCN2CCN(C)CC2)c(=O)c2cc([N+](=O)[O-])ccc12 | -46.4% (active) | 79.3% | -56.9% (active) | -61.3% (active) | -74.5% (active) | -57.7% (active) | -37.6% (active) | -78.9% (active) | -87.1% (active) | -5.87% (active)
19 | CNc1nc(C)c(-c2nc(Nc3cccc(S(N)(=O)=O)c3)ncc2F)s1 | -18.8% (active) | 7.23% (active) | 3.99% (active) | 3.17% (active) | 4.4% (active) | 38.2% | -11.7% (active) | 3.85% (active) | 2.98% (active) | -66.1% (active)
20 | CC(=O)N1CC(Nc2ccc(OC(F)(F)F)cc2)=CC1=O | 56.8% | 67.5% | 43.3% | 30.2% | 20.6% | 50% | 29.3% | 38.9% | 53.6% | 4.8% (active)
21 | CC/C=C\C[C@H](O)C/C=C1/C(=O)C=C[C@@H]1C/C=C\CCCC(=O)NC | -18.8% (active) | -41.1% (active) | 20.7% | -24.3% (active) | -49.9% (active) | 48.4% | -15.6% (active) | -36.7% (active) | -39.1% (active) | -25.2% (active)
